Source: PubChem
HCV inhibitor: blocks hepatitis C virus. Huh7.5.1 HCVcc-Cre infection, luciferase reporter, 44 h. Potency, µM (highest dose often 41.8 µM), for the others: top-dose activity change, negative = inhibition, most hits filed as inhibitors. hit rate 3.4% among 340,000. AID 651820; also: % is scaled to controls: 0 for no effect and ±100 for the full control effect
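Whole-lifecycle infectious HCVcc-Cre system; cells 1,000/well, compound then virus (~0.5 moi) added 4 h after plating, 44 h culture. Luciferase read 15 sec following 15 min substrate incubation, room temp.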
Pf growth 48h: P. falciparum growth inhibition at 48 hours (one generation); AID 504832; hit rate 5.9% among 310,000; P. falciparum luciferase growth in erythrocytes, 48 h; Potency, µM (titrated, usually from 28.7 µM), for inactives: at the highest dose activity change, negative = inhibition, most hits filed as inhibitors; also: % is scaled to controls: 0 for no effect and ±100 for the full control effect
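Growth was read as firefly luciferase luminescence after a 48 h, 37 C, 5% CO2 exposure of compounds to reporter-bearing P. falciparum cultures (0.1% parasitemia, 2% hematocrit final) in Albumax-supplemented RPMI 1640.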
NS1 function inh: influenza NS1 inhibition. Potency, µM (highest dose often 46.1 µM), inactives show at the top dose activity, positive = more growth. hit rate 0.4% among 270,000; calls by dose curve; also: actives are rising curves; nearly all actives have a fitted effect of over 50% in size
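Growth recovery, yeast-based: influenza A NS1 expressed in S. cerevisiae causes slow growth, and suppressors are detected by OD600. The parent strain without NS1 is used as positive control.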
VACV mCherry inh: vaccinia inhibition (mCherry reporter); Vaccinia virus mCherry reporter infection, fluorescence; Potency, µM (doses to about 36.5 µM), for inactives: top-dose activity change, negative = inhibition, hits mostly inhibitors; hit rate 0.63% among 310,000; calls by dose curve; tested in A549 cells; also: % is scaled to controls: 0 for no effect and ±100 for the full control effect; nearly all actives have a fitted effect of over 35% in size
Pf growth 96h: P. falciparum growth inhibition at 96 hours | P. falciparum luciferase reporter growth, 96 h | Potency, µM (titrated, usually from 28.7 µM), without a hit: top-dose activity change, negative = inhibition, usual class: inhibitors | hit rate 6.9% among 320,000; also: % is scaled to controls: 0 for no effect and ±100 for the full control effect
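Two-generation exposure (96 h) targets delayed-death phenotype. Reporter parasites carrying integrated firefly luciferase, in red cells at 2% hematocrit and 0.05% parasitemia final, kept at 37 C, 5% CO2; luminescence loss indicates inhibition.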
Vaccinia Venus: inhibitors of vaccinia virus (Venus reporter) | Potency, µM (highest dose often 36.5 µM), without a hit: top-dose activity change, negative = inhibition, actives largely listed as inhibitors | hit rate 0.46% among 330,000 | Vaccinia virus Venus reporter expression, fluorescence | AID 720580; calls by dose curve; tested in A549 cells; also: % is scaled to controls: 0 for no effect and ±100 for the full control effect; nearly all actives have a fitted effect of over 30% in size
* hit, by the source's call; i = inactive; ? = inconclusive; nt = not tested or not shown; [ ] = another dose, or the depositor's remark. The list is not random: actives were taken first. Their share in the collection is about 11%. Unless noted, calls follow the shape of the dose curve; as a rule, active = well fitted inhibition curve with a large enough effect; inconclusive = small, poorly fitted or top-dose-only effect, or another doubt; inactive = no such curve, though single readings can be large or run the other way. Potency is read from the fitted curve at half-maximal effect.

SMILES	HCV inhibitor	Pf growth 48h	NS1 function inh	VACV mCherry inh	Pf growth 96h	Vaccinia Venus
Cc1csc(=Nc2c(C)n(C)n(-c3ccccc3)c2=O)n1Cc1ccccc1	-6%	-13%	2%	-4%	-10%	-18%
COc1ccccc1N1CCN(c2nc(C)cc(C)c2C#N)CC1	-24%	4%	-31%	-10%	8.3µM*	-3%
CCOc1ccccc1-c1ccc(C(=O)NCc2ccccc2)o1	14µM*	?	-19%	-27%	7.4µM*	?
Cc1c(C(=O)O)cc(C(C)(C)C)n1CCSCCO	5%	54%	3%	-28%[7.34 µM]	-1%	-5%[7.34 µM]
CN(C)/C=N/c1c(C#N)cnn1-c1ncnc2sc(-c3ccccc3)cc12	?	?	-7%	-8%[1.46 µM]	10µM*	?
CCN1C=C(Cc2ccc(F)cc2)C2=C(C1)C(c1ccc(F)cc1)C(C#N)=C(N)O2 (configuration not stated)	-8%	nt	-1%	nt	?	-26%
Cc1cccc(N2C(=O)C3C4C=CC(CC4)C3C2=O)c1 (configuration not stated)	9%	-15%	15%	nt	-26%	nt
Cn1cnc([N+](=O)[O-])c1C(=O)Nc1cccc([N+](=O)[O-])c1	4%	37%	nt	?	25%	-23%
COc1ccc(Cl)cc1C(=O)n1nc(C)cc1C	-11%	9%	-4%	nt	-8%	-6%
Nc1nc(Cl)c(C=O)c(N2CCCCC2)n1	10µM*	?	nt	-7%	-13%	0%
Cc1cccc(Cc2nnc(NC(=O)c3cccc(S(=O)(=O)N4CCOCC4)c3)s2)c1	16%	?	-4%	-14%	nt	-6%
CCc1nn(CC(=O)Nc2ccc(C)cc2C)c(=O)c2cc3sccc3n12	nt	nt	nt	i	nt	-8%
CC(C)Nc1nc(NC(C)C)nc(N(C#N)C(C)C(=O)N(C)C)n1 (configuration not stated)	nt	-8%	2%	nt	5.2µM*	nt
CN1/C(=C\C(=S)NC(=O)c2cccc(Br)c2)C(C)(C)c2ccccc21	11µM*	?	26%	i	12µM*	34%
CCOC(=O)NCc1ccccc1	2.8µM*	17%	-10%	i	44%	-16%
CCCOc1ccc(CSC(=N)N)cc1C(=O)OC	-24%	?	0%	-3%	?	-20%
Nc1ccc(N(CCO)CCO)cc1	18%	?	2%	-1%	33%	10%
COc1ccc(C2/C=C\CN(C(=O)C3CCCC3)[C@H](Cc3ccccc3)C(=O)N2Cc2ccc(F)cc2)cc1 (some centres not stated)	-15%	8.3µM*	9%	-25%	10µM*	?
CCn1cc(C(=O)NCc2ccccc2Cl)c(=O)c2cc(S(=O)(=O)N3CCCCC3)ccc21	nt	nt	nt	i	nt	-1%
CN(N=Nc1cccc([N+](=O)[O-])c1)c1cccc([N+](=O)[O-])c1	?	45%	nt	nt	95%	nt
O=C(CCCN1C(=O)/C(=C/c2ccccc2Cl)SC1=S)NNC(=O)c1ccc(Cl)cc1Cl	-3%	?	-7%	-6%	4%	-8%
CC1(C)C/C(=N\NC(=S)Nc2ccccc2F)c2cc(O)ccc2O1	?	13µM*	nt	?	10µM*	-29%
COc1ccc(C(=O)OCC(=O)NC23CC4CC(CC(C4)C2)C3)c(O)c1	nt	nt	nt	?	nt	-27%
CCC(C)(C)N1CC(=O)N(Cc2ccccc2)C(c2ccc(OC)cc2)C1=O (configuration not stated)	-1%	-18%	-14%	nt	-18%	0%
Cc1ccccc1NC(=O)CSc1n[nH]c(-c2ccccn2)n1	?	?	-8%	6.3µM*	39%	-22%
SMILES	HCV inhibitor	Pf growth 48h	NS1 function inh	VACV mCherry inh	Pf growth 96h	Vaccinia Venus
COCCN(C(=O)CSc1nncn1-c1ccccc1)c1c(N)n(Cc2ccccc2)c(=O)[nH]c1=O	20%	-13%	4%	-15%	-24%	2%
CN(C)S(=O)(=O)c1cccc(NC(=O)CN2C(=O)NC(Cc3c[nH]c4ccccc34)C2=O)c1 (configuration not stated)	1.6µM*	-5%	-2%	?	-29%	-27%
CS/C(=C\[N+](=O)[O-])Nc1ccc(OC(F)(F)F)cc1	-23%	-11%	nt	nt	2%	nt
COc1ccc(NC(=O)CN(C)C(=O)c2cccc(S(=O)(=O)N3CCN(C)CC3)c2)cc1	-9%	-9%	nt	-2%	-7%	-5%
c1ccc2oc(-c3csc(NCC4CCCO4)n3)cc2c1 (configuration not stated)	25µM*	419%	nt	i	i	-15%
CCOCCCNC(=O)c1ccc2c(c1)N=C(CC)c1cc(Br)ccc1S2	-29%	4.1µM*	nt	-21%	?	?
COc1ccc(-c2csc(N(CCCN(C)C)C(=O)c3ccc(C(C)(C)C)cc3)n2)cc1	-19%	13µM*	15%	?	16%	-19%
c1cc2ccc3ccc(CN4CCOCC4)c4ccc(c1)c2c34	10µM*	32%	-36%	i	?	-21%
O=C(c1cc([N+](=O)[O-])ccc1N1CCCCC1)N1CCCC1	14%	31%	5%	-12%	7.4µM*	-6%
O=C(COc1cc(Cl)c(Cl)cc1Cl)Nc1cccc(O)c1	-11%	-53%	-6%	-12%	-100%	-29%
COc1ccccc1Nc1nc(N)nc(CN2CCN(Cc3ccccc3)CC2)n1	6%	?	5%	nt	?	nt
CC1CCN(C(C(=O)NC2CCCCC2)c2cc3c(cc2[N+](=O)[O-])OCO3)CC1 (configuration not stated)	9%	9.3µM*	-16%	i	51%	3%
CCOC(=O)C1(CCOc2ccccc2)CCN(Cc2ccc(CO)o2)CC1	?	?	4%	i	-25%	-10%
CCN(CCNC(=O)C1CCN(S(=O)(=O)c2cccc3nsnc23)CC1)c1ccccc1	-23%	?	-14%	-21%	49%	-11%
CC1(C(=O)Nc2cccc(C(F)(F)F)c2)CO1 (configuration not stated)	nt	143%	nt	nt	5%	nt
COc1cccc2sc(Nc3nc(-c4ccccn4)cs3)nc12	nt	0.47µM*	-110%	nt	?	nt
CN(C)c1ccc(C(C(=O)NCC2CCCO2)N(C(=O)c2snc(C(N)=O)c2N)c2ccc3c(c2)OCO3)cc1 (configuration not stated)	-17%	?	-16%	i	?	-5%
CC(C)(C)OC(=O)N1CCC(NC(=O)c2[nH]cnc2C(=O)Nc2ccc(Cl)cc2)CC1	15%	?	nt	-28%	?	14µM*
